# PubChem BioAssay AID623911 (Vanderbilt High Throughput Screening Facility, 2012)
# Out of some 2,100 compounds screened, about 770 (37%) were called active. Some of the results follow. Values without a mark were called inactive.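 Rule for the calls: active = by-eye trace score of 1 for enhancers or -1 for inhibitors, so actives lie on both sides (some results past the limit were not filed as active); inactive = score 0, or 3 fluorescent, or 4 baseline rise.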
# Target: G protein-activated inward rectifier potassium channel 2 (Homo sapiens) + G protein-activated inward rectifier potassium channel 1 (Homo sapiens) (UniProt P48051+P48549)
# Test: GIRK1/2 thallium flux modulators, retest, confirmation, cell-based, HEK293 rmGlu8/hGIRK1/2, FluoZin-2 (AID 623911)
# Conditions: HEK293 rmGlu8/hGIRK1/2, thallium flux FluoZin-2; actives lie on both sides; glutamate co-added at its EC20 level
# G protein-activated inward rectifier potassium channel 2 (Homo sapiens) + G protein-activated inward rectifier potassium channel 1 (Homo sapiens), sequence (P48051 whole entry, looked up): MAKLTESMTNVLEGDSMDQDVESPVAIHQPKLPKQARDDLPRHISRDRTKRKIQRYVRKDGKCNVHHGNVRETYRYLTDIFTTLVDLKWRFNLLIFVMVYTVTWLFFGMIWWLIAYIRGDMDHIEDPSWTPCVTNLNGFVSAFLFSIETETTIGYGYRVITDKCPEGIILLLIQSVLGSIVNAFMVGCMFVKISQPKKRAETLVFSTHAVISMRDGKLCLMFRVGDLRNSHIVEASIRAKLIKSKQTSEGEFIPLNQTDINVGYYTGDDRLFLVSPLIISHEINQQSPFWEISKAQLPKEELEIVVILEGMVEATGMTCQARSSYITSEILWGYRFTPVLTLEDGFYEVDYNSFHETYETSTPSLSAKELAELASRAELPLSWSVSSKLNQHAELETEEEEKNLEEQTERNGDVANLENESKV
# G protein-activated inward rectifier potassium channel 2 (Homo sapiens) + G protein-activated inward rectifier potassium channel 1 (Homo sapiens), sequence (P48549 whole entry, looked up): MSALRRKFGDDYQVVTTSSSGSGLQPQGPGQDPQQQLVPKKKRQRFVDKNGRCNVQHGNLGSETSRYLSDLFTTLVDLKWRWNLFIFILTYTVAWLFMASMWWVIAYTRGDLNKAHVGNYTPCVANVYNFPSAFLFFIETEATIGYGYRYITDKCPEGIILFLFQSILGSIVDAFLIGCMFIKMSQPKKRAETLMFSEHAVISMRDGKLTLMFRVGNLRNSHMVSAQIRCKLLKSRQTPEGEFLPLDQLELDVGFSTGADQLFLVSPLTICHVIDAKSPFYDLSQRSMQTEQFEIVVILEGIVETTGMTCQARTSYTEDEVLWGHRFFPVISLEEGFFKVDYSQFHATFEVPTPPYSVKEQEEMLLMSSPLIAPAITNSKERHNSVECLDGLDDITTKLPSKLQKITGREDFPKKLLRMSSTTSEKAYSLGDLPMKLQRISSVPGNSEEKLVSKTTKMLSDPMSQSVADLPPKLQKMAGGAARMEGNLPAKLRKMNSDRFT
row,Compound,manual score
1,CCOC(=O)c1c2n(c3c(NCc4ccccc4)ncnc13)CCCC2,-1 (active)
2,O=C(COc1ccccc1F)NC1CCN(Cc2ccccc2)CC1,0
3,CC1CC(C)CN(Cc2nc(N)nc(Nc3ccc4ccccc4c3)n2)C1 (centres undefined),0
4,CC(C)CCNC(=O)C(C)N(Cc1ccc(F)cc1)C(=O)c1ccc(CN2CCCCC2)o1 (centres undefined),-1 (active)
5,Cc1[nH]n2c(=O)cc(C(C)(C)C)nc2c1-c1ccccc1,1 (active)
6,Cc1ccccc1C(=O)Nc1nc(=S)ss1,0
7,COCCn1c(CN(Cc2ccccc2)Cc2ccccc2)nc2c1c(=O)n(C)c(=O)n2C,-1 (active)
8,O=C(NNC(=S)Nc1cccc2ccccc12)c1cccc(Br)c1,1 (active)
9,CCn1nc(C(=O)OCC(=O)N2CCc3ccccc32)c2ccccc2c1=O,-1 (active)
10,CCc1nc(SCc2ccc(F)cc2)[nH]c(=O)c1C#N,3
11,O=C(NNC(=O)c1cccnc1SCc1cccc([N+](=O)[O-])c1)c1ccccn1,0
12,CCC1c2ccc(C)n2CCN1C(=O)Nc1ccccc1C(=O)OC (centres undefined),0
13,S=C(NCCc1ccccc1)Nc1ccc(Cl)cc1Cl,-0.5
14,COc1ccc(/C=C2\C(=O)NC(=S)N2C(=O)c2ccc(F)cc2)cc1,0
15,COC(=O)c1cc2sccc2n1CC(=O)N1CCCc2ccccc21,-1 (active)
16,CCn1c(SCC(=O)Nc2oc(-c3ccccc3)c(-c3ccccc3)c2C#N)nnc1-c1ccco1,0
17,O=C(Nc1ccc(-c2nc3ccccc3o2)cc1)c1cc(-n2cnnc2)ccc1Cl,0
18,C=CCn1c(N)c(C(=O)OC(C)(C)C)c2nc3ccccc3nc21,0
19,CCOC(=O)CSc1cccc2cccnc12,0
20,Cc1ccc(C2CC2C(=O)NNC(=S)Nc2cccc(C)c2)cc1 (centres undefined),0
21,S=c1nn[nH]n1C12CC3CC(CC(C3)C1)C2,1 (active)
22,O=C(NC(Nc1nc2ccc([N+](=O)[O-])cc2s1)(C(F)(F)F)C(F)(F)F)c1ccccc1Cl,0
23,CCN(CC)CCN(CC)Cc1ccccc1Br,-1 (active)
24,CCCOc1ccc(NCC(=O)Nc2ccc(C)cc2C)cc1,0
25,O=C(NC(=S)Nc1ccc(Oc2ccc(Cl)cc2)cc1)c1ccccc1,0
26,COC(=O)c1ccccc1NC(=S)NC(NC(=O)c1ccccc1[N+](=O)[O-])C(Cl)(Cl)Cl (centres undefined),0
27,CCn1c(SCC(N)=O)nc2sc3c(c2c1=O)CCCC3,1 (active)
28,S=C(NCc1ccco1)Nc1ccc(Cl)c(Cl)c1,1 (active)
29,Cc1ccc(C(=O)NNC(=S)NC(=O)COc2ccccc2)cc1,1 (active)
